Measured potencies and affinities stand elsewhere. Records with an inconclusive call do not appear. Calls of active or inactive are those of the source.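 Rule for the calls: active = every test run gave an active call, each with a potency at or below twice the top valid dose; inconclusive = test runs disagree, or curve fits are weak or unclear; inactive = every test run inactive, including wrong-way signal.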

A short description of this assay: C2C12 myoblast ATP-based viability loss, dose response, cytotoxicity control for HRAS target identification, cell-based, CellTiter-Glo ATP luminescence, 8/24/48 h, dry powder (AID 720603). The note with it: C2C12 mouse myoblast viability, 8-48 h; series mostly up to 35 µM. A general note: ATP-based viability assays read luminescence as a measure of living cells.

Take `Cc1onc(C(=O)N2CCN(C(c3ccncc3)c3ccncc3)CC2)c1[N+](=O)[O-]`: the call was inactive.

Values taken from PubChem BioAssay AID720603 (Broad Institute, 2013).
